This note sets out measurements from PubChem BioAssay (NCATS).

Inconclusive results are not listed. Activity calls are given as the source filed them. Unless noted, calls follow the shape of the dose curve; as a rule, active = well fitted curve in the direction sought with a large enough effect; inconclusive = small, poorly fitted or top-dose-only effect, or another doubt; inactive = no such curve, though single readings can be large; an effect the other way counts as inactive or inconclusive.

The target in assay [1] is Beta-2 adrenergic receptor (Homo sapiens) (UniProt P07550). Description: qHTS validation assay of beta-arrestin-biased ligands of beta2-adrenergic receptor (AID 485366). Also: 0% is about no effect. The method in brief:
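Agonist activity is measured as luciferase luminescence downstream of beta-arrestin recruitment to recombinant beta2-AR in Tango cells. Exposure lasts 18 hr at 37 degrees C, and curves are categorized by r2, response size and activity.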

A short description of assay [2]: Quantitative high throughput screen for delayed death inhibitors of the malarial parasite plastid, 48 hour incubation (AID 488752). Also: % is scaled to controls: 0 for no effect and ±100 for the full control effect; nearly all actives have a fitted effect of over 65% in size. In outline: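 Cultures: infected erythrocytes at final 2% hematocrit and 0.1% parasitemia in Albumax-supplemented RPMI. Parasites express integrated firefly luciferase. Incubation with compound lasts 48 h before luminescent detection of remaining reporter activity.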

Assay [3] addresses Thioredoxin reductase 1, cytoplasmic (Rattus norvegicus) (UniProt O89049). The experiment in a line: qHTS Assay for Substrates of Mammalian Selenoprotein Thioredoxin Reductase 1 (TrxR1) (AID 488772).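 Also: series mostly up to about 57 µM; 0% is about no effect; a drop in NADPH fluorescence below the no-compound background marks a TrxR1 substrate.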 The method in brief: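 In this dual-purpose format, potential substrates are identified from the first fluorescence read after selenite addition, not from the 8-minute delta. Rat enzyme is preincubated with NADPH and then with compound at ~22 deg C.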

The target is the same in assay [4]. The experiment in a line: qHTS Assay for Inhibitors of Mammalian Selenoprotein Thioredoxin Reductase 1 (TrxR1) (AID 488773).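 Also: drop in NADPH fluorescence over an 8 min run after selenite addition; series mostly up to about 57 µM; % is scaled to controls: 0 for no effect and ±100 for the full control effect; nearly all actives have a fitted effect of over 40% in size.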 Conditions: Potency: inhibition. The method in brief:
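Inhibition is scored from the loss of NADPH fluorescence between first and last reads of an 8-min kinetic run. Selenite (400 uM) was the substrate, added after 15 min compound preincubation at room temperature.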

Assay [5] addresses M-phase phosphoprotein 8 (Homo sapiens) (UniProt Q99549). Description: qHTS Validation Assay for Inhibitors for MPP8 Chromodomain Interactions with Methylated Histone Tails (AID 488949). Also: top concentration of the series differs between compounds; % is scaled to controls: 0 for no effect and ±100 for the full control effect; nearly all actives have a fitted effect of over 55% in size. In outline: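 MPP8 (50 nM) was preincubated with biotinylated H3(1-18)K9me3 peptide (50 nM) in PBS pH 7.4, 0.01% Tween-20 for 30 min at room temperature, then with compounds for 30 min; binding was detected by AlphaScreen.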

For assay [6], the target named is Methanococcus maripaludis chaperonin (MmCpn) (UniProt Q6LX38). Description: High-Throughput Screening for Modulators of Cytosolic Chaperonin Activity: MmCpn Primary Screen (AID 488978).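 Also: 50 nM MmCpn enzyme hydrolysing 30 µM ATP at 37 °C; 0% is about no effect.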 The method in brief: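 MmCpn (50 nM final) was preincubated with compound 5 min at RT, then 30 uM ATP (final) was added and the reaction ran 10 min at 37C. ADP produced was detected by Transcreener HTRF (ex 320 nm; em 590/665 nm).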

For assay [7], the target named is Thyrotropin receptor (Homo sapiens) (UniProt P16473). The experiment in a line: qHTS Assay for Antagonists of the Thyroid Stimulating Hormone Receptor (AID 488980). Also: series mostly up to about 58 µM; 0% is about no effect. In outline: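 HEK293 cells transfected with human TSHR, suspended in HEPES-buffered HBSS with 70 uM RO 20-1724, were treated with compounds plus TSH at EC80 (4 nM final). cAMP was measured by competitive HTRF (cryptate anti-cAMP antibody, cAMP-d2 acceptor).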
Thyrotropin receptor (Homo sapiens), sequence (P16473 whole entry, looked up): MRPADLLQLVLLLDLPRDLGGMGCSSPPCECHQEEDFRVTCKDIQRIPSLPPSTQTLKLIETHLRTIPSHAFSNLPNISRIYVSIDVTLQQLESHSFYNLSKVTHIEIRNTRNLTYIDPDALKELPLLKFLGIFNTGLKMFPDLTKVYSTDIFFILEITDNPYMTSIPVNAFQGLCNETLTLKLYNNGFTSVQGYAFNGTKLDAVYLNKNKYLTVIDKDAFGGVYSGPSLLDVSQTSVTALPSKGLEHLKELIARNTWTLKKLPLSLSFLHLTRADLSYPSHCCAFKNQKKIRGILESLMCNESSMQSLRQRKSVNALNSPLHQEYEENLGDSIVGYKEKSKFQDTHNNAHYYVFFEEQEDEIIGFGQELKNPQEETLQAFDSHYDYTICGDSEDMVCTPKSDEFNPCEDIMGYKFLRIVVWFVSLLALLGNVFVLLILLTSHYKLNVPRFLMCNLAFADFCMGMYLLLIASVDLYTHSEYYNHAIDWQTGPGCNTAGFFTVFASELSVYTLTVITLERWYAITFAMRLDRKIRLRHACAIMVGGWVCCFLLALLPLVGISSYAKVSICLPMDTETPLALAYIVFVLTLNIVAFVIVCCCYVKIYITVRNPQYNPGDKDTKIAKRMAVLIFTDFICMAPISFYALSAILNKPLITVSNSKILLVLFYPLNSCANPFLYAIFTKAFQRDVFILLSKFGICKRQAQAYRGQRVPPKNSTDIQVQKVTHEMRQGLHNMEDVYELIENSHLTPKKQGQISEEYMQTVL

In assay [8] the target is D(1A) dopamine receptor (Homo sapiens) (UniProt P21728). The experiment in a line: HTS Assay for Allosteric Agonists of the Human D1 Dopamine Receptor: Primary Screen for Potentiators (AID 488982). Also: 0% is about no effect. In outline: (§1)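 Tetracycline-induced HEK293 Trex D1 cells with forced coupling to calcium, loaded with no-wash calcium dye; kinetic fluorescence read 180 s after compound addition for agonism, then a further 180 s after an EC20 dopamine challenge for potentiation.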
D(1A) dopamine receptor (Homo sapiens), sequence (P21728 whole entry, looked up): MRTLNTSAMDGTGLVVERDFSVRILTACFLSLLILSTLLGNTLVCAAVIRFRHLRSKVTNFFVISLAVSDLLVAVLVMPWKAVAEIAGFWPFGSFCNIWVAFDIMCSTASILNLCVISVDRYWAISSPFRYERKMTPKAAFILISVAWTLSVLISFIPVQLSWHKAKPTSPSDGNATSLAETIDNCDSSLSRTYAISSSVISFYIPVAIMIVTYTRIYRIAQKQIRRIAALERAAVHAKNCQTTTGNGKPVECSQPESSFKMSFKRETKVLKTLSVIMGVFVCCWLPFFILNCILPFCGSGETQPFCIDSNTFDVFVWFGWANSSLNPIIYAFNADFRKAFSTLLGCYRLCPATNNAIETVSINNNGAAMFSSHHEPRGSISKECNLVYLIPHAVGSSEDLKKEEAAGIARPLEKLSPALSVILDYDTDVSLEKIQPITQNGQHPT

The target is the same in assay [9]. Description: HTS Assay for Allosteric Agonists of the Human D1 Dopamine Receptor: Primary Screen for Antagonists (AID 488983).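 Also: calcium flux response to an EC80 dopamine challenge measured with no-wash dye; % is scaled to controls: 0 for no effect and ±100 for the full control effect; nearly all actives have a fitted effect of over 65% in size.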 In outline:
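In this primary screen, compounds are applied to calcium-dye-loaded HEK293 T-REx cells with force-coupled D1 expression induced overnight at 30 C. An EC80 of dopamine follows the 180 s compound phase, and calcium is monitored for a further 180 s.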

Assay [10] is described as follows: Validation screen for small molecules that induce genotoxicity in human embryonic kidney (HEK293T) cells expressing luciferase-tagged ELG1 (AID 493106). Also: 0% is about no effect. The method in brief:
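In this validation screen, increased ELG1-luciferase signal flags compounds causing genetic stress. HEK293T reporter cells are treated 16 hr (37 °C, 5% CO2), developed with ONE-Glo for 30 min at room temperature, and imaged on a CCD-based reader.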

For assay [11], the target named is ATPase family AAA domain-containing protein 5 (Homo sapiens) (UniProt Q96QE3). The experiment in a line: Validation screen for small molecules that inhibit ELG1-dependent DNA repair in human embryonic kidney (HEK293T) cells expressing luciferase-tagged ELG1 (AID 493107).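 Also: cells co-treated with the DNA-damaging agent 5-fluorouridine alongside compound; series mostly up to about 46 µM; % is scaled to controls: 0 for no effect and ±100 for the full control effect; inhibitors lower the ELG1-luciferase luminescence signal; nearly all actives have a fitted effect of over 70% in size.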 In outline:
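Compounds reducing 5-fluorouridine-driven ELG1-luciferase signal in HEK293T cells were scored; exposure lasted 16 hr at 37 °C with luminescence detected via ONE-Glo.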

The target in assay [12] is Thyrotropin-releasing hormone receptor (Homo sapiens) (UniProt P34981). Description: qHTS for Small Molecule Agonists and Allosteric Enhancers of Human TRH Receptor: Validation Screen for Agonists (AID 493127;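 active = calcium activation more than 3 SD above the typical response in the agonist read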;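 also: intracellular calcium rise by fluo-8 fluorescence before TRH EC20 addition; 0% is about no effect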). Conditions: TRH receptor agonist cell assay; at 2 µM; stronger effect = higher value. In outline: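 Kinetic fluorescence assay of agonist-induced calcium release: overnight-plated TRHR cells, room-temperature fluo-8 loading, baseline then compound addition with per-second reads.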
Thyrotropin-releasing hormone receptor (Homo sapiens), sequence (P34981 whole entry, looked up): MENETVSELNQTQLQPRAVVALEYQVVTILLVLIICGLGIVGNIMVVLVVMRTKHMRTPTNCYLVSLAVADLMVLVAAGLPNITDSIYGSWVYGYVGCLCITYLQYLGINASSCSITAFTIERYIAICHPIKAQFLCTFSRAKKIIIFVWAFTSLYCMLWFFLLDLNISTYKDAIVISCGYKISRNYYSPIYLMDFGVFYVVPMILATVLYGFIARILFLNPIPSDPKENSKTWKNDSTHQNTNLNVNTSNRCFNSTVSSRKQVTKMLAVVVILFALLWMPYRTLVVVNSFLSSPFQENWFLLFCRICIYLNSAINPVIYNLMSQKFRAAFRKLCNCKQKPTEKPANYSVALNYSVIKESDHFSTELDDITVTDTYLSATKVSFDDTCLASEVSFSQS

Assay [13] is described as follows: Nrf2 qHTS screen for inhibitors: Validation (AID 493153; active = well fitted inhibition curve with a large enough effect in the main read-out, with a control signal flat, not every such curve was filed as active). Conditions: Potency: luciferase luminescence; viability change: measured here: cytotoxicity max response. The method in brief:
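In this counterscreened reporter format, each well gives two signals: CellTiter-Fluor fluorescence for cytotoxicity and ARE-luciferase luminescence for Nrf2 function. A549 ARE_Fluc cells in 5% FBS OPTI-MEM were exposed to compound titrations for 18-24 h.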

Assay [14] in a line: qHTS for Inhibitors of Cell Surface uPA Generation: Validation Assay (AID 493164).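 Also: RAW 264.7 macrophage cells exposed to compound for 18 h; 0% is about no effect.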 In outline:
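Compounds are titrated over seven points (2.45 nM–38.3 uM final) onto pre-plated RAW 264.7 cells and incubated for 18 h. Retained intracellular ATP, measured with ATP-Lite, indicates blocked lethal factor entry.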

Assay [15] concerns the target ATP-dependent 6-phosphofructokinase (Trypanosoma brucei brucei) (UniProt O15648). Description: qHTS Assay to Find Inhibitors of T. brucei phosphofructokinase: hit validation (AID 492961). Also: potency is read from the fitted curve at half-maximal effect. The method in brief: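 Inhibition of parasite PFK is measured as reduced ADP formation, quantified via luciferase after ATP depletion. Assay used 0.1 mM ATP, 0.5 mM F6P, 1.25 nM enzyme, 45 min incubation.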

In assay [16] the target is Flap endonuclease 1 (Homo sapiens) (UniProt P39748). The experiment in a line: qHTS Validation Assay for the Inhibitors of Human Flap endonuclease 1 (FEN1) (AID 488816). Also: % is scaled to controls: 0 for no effect and ±100 for the full control effect. The method in brief:
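Enzyme reagent 10 nM; cpds pinned; 15 min RT preinc.; substrate 50 nM final; reads t=0 and 15 min; no-enzyme buffer wells as neg. control; normalized data, 4-parameter Hill fit.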

In assay [17] the target is Tyrosyl-DNA phosphodiesterase 1 (Homo sapiens) (UniProt Q9NUW8). The experiment in a line: Confirmation Assay for Inhibitors of Tyrosyl-DNA Phosphodiesterase (TDP1) (AID 489007). Also: potency is read from the fitted curve at half-maximal effect; nearly all actives have a fitted effect of over 40% in size. To be noted: recombinant human TDP1 enzymatic activity, dose-response. In outline: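 Loss of AlphaScreen signal reports Tdp1 cleavage of a dual-labelled DNA substrate. Conditions: 1 nM E. coli-derived enzyme, 15 nM substrate, 15 min compound preincubation, 5 min reaction, 10 min bead incubation, all at room temperature.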

In assay [18] the target is Chromobox protein homolog 1 (Homo sapiens) (UniProt P83916). Description: qHTS Validation Assay for Inhibitors of HP1-beta Chromodomain Interactions with Methylated Histone Tails (AID 488953). Also: potency is read from the fitted curve at half-maximal effect; nearly all actives have a fitted effect of over 50% in size. In outline: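 Compounds pinned into a preassembled complex of HP1-beta and trimethyl-K9 histone H3(1-18) biotin peptide (50 nM each; PBS pH 7.4, 0.01% Tween-20). After 30 min, bead-based AlphaScreen detection followed.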
Chromobox protein homolog 1 (Homo sapiens), sequence (P83916 whole entry, looked up): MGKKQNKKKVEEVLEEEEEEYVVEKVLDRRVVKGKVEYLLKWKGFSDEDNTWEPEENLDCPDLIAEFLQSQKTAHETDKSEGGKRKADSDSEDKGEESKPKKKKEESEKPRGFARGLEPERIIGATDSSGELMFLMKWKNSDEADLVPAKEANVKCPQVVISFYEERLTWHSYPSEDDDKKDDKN

The target of assay [19] is D(1A) dopamine receptor (Homo sapiens) (UniProt P21728). Description: HTS Assay for Allosteric Agonists of the Human D1 Dopamine Receptor: Primary Screen for Agonists (AID 488981). Also: 0% is about no effect. The method in brief: as §1

Beta-2 adrenergic receptor (Homo sapiens), sequence (P07550 whole entry, looked up): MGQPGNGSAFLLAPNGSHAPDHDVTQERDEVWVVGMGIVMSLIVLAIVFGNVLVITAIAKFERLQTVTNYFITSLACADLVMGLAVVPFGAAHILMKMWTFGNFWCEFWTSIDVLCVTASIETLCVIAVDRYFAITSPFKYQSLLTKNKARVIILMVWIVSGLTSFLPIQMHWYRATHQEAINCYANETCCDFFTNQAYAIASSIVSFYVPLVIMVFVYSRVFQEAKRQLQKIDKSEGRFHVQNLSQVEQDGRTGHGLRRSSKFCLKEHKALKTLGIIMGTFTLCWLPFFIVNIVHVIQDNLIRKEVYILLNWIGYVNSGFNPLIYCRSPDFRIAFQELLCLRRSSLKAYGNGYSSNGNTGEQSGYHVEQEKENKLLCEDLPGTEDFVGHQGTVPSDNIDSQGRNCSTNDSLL
Flap endonuclease 1 (Homo sapiens), sequence (P39748 whole entry, looked up): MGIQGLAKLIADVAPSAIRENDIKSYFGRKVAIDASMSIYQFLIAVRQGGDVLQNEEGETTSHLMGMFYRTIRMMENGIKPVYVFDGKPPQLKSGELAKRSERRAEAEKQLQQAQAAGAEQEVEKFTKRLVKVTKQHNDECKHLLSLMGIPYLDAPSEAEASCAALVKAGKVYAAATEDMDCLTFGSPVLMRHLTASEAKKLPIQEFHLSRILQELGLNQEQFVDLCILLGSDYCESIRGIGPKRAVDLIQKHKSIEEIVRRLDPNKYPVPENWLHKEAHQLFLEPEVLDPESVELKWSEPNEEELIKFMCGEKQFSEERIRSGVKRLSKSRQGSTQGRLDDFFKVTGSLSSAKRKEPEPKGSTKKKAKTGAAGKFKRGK
ATPase family AAA domain-containing protein 5 (Homo sapiens), sequence (Q96QE3 whole entry, looked up, the tested form may be a part): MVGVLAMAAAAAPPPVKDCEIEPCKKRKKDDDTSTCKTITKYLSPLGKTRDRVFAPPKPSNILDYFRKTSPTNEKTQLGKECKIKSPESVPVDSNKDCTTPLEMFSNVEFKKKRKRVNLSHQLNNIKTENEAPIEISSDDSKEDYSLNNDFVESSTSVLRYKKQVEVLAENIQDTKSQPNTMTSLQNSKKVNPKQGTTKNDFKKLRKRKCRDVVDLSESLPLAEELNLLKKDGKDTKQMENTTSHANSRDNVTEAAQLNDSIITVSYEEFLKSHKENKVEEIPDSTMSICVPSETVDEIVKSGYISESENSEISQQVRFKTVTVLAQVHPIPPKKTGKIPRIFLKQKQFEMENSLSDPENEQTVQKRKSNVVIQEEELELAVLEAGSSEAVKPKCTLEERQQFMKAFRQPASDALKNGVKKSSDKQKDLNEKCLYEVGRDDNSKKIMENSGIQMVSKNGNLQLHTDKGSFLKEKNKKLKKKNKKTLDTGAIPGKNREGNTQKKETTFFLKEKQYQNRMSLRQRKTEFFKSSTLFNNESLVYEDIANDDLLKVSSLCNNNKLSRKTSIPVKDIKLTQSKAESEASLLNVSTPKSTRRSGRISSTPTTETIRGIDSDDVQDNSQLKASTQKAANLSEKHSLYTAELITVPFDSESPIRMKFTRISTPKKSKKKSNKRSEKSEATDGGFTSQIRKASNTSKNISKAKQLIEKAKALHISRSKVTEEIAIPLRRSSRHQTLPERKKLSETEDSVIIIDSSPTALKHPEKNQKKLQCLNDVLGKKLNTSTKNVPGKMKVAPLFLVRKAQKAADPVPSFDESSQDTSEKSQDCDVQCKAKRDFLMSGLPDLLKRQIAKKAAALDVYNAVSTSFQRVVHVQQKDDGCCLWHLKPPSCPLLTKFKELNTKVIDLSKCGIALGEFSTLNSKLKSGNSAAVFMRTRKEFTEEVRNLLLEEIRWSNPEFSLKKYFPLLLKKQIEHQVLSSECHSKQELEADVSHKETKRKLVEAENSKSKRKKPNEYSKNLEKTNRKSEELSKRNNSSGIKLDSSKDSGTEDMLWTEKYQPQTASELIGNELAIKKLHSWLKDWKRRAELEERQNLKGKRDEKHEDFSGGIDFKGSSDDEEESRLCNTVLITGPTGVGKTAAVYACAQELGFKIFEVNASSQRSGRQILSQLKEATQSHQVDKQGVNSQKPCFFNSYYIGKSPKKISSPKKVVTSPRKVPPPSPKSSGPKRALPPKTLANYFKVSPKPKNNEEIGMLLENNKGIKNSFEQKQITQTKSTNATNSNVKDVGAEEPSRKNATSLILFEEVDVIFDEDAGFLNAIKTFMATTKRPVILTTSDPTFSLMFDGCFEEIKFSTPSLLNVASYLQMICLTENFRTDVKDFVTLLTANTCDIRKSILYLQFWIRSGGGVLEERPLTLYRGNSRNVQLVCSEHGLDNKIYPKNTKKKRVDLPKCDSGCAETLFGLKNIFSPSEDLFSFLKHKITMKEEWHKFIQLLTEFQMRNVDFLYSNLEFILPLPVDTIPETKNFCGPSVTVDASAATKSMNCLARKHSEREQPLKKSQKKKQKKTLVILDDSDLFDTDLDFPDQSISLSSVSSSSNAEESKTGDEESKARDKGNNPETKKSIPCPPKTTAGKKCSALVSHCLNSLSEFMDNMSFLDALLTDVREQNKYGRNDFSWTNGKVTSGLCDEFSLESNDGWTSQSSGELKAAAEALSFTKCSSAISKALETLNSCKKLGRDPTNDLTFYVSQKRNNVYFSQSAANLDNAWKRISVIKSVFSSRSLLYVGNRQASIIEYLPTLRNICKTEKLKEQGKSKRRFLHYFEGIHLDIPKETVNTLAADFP
ATP-dependent 6-phosphofructokinase (Trypanosoma brucei brucei), sequence (O15648 whole entry, looked up): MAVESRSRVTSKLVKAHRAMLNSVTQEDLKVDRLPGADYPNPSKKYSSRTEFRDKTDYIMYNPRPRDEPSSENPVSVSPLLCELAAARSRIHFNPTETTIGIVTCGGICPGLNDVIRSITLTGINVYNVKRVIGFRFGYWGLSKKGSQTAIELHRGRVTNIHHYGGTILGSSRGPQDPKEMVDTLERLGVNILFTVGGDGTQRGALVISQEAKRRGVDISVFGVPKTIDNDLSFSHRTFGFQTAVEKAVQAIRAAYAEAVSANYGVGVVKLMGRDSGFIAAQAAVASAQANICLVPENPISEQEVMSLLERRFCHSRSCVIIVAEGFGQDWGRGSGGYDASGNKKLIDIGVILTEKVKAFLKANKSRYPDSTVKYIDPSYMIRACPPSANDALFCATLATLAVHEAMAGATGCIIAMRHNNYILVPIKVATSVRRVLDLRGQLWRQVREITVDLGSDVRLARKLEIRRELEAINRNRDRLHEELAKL

On to `NC(N)=NCCC[C@H](N)C(=O)O`, for which the call in assay [1], in [3], in assay [7], in [8], in assay [11] and in [14] was inactive. Besides, the Potency entry in assay [2], in [4], in assay [5], in [6], in assay [9] and in assay [10] was “inactive” throughout. The Potency result in [13] was “inactive”. Further, the activation in [12] is -0.438% (inactive). Also, in assay [13], the viability change worked out at 3.44%.
Take `Cc1cc(O)cc2c1O[C@](C)(CCC[C@H](C)CCC[C@H](C)CCCC(C)C)CC2`: in [15], the Potency entry was “inactive”.
On to `CC1=C(/C=C/C(C)=C/C=C/C(C)=C/C(=O)O)C(C)(C)CCC1`, for which the call in assay [1], in [3], in [8], in assay [11] and in [14] was inactive. Moreover, the Potency result in assay [16], in assay [5], in [6], in assay [9], in assay [10] and in [13] was “inactive” in each case. In addition, the activation in [12] is 0.375% (inactive). Moreover, the viability change in [13] was -3.39%.
As to `CN(C)CCCN1c2ccccc2CCc2ccccc21`, the result in assay [1], in assay [7], in assay [11] and in assay [14] was inactive. In addition, the Potency entry in assay [6], in [10] and in assay [13] was “inactive” in each case. The activation in assay [12] was 2.19% (inactive). In addition, the viability change in [13] was -5.46%.
On to `O=Cc1ccccc1C=O`, for which, in assay [17], the Potency was 14.1 µM (active).
Take `CCN(CC)C(C)CN1c2ccccc2Sc2ccccc21` (stereo not drawn): the call in assay [1], in assay [3], in assay [8], in assay [11] and in assay [14] was inactive. Also, the Potency entry in assay [16], in assay [5], in assay [6], in [9], in assay [10] and in [13] was “inactive” each time. Besides, in assay [18], the Potency was 0.0299 µM (active). Further, the viability change in assay [13] is -0.429%.
As for `O=C1N=C(O)CN1/N=C/c1ccc(-c2ccc([N+](=O)[O-])cc2)o1`, the call in [1], in assay [7], in [8], in [11] and in assay [14] was inactive. Besides, the Potency result in [4], in [16], in assay [5], in [6], in [19] and in assay [9] was “inactive” in each case. Also, the Potency entry in assay [10] and in [13] was “inactive” each time. Also, the viability change in [13] is -12.1%.
On to `O=C(O)CN1C(=O)c2cccc3cccc(c23)C1=O`, for which the Potency entry in [15] was “inactive”.
Same read-out and setting: in the case of `CC(=O)c1ccc2c(c1)N(CCCN(C)C)c1ccccc1S2` it was “inactive”; in that of `Nc1ccc(S(=O)(=O)Nc2ccccc2)cc1`, “inactive”.
Same read-out and setting: next, `CCCCC(CC)COC(=O)c1ccccc1O` (stereo not drawn): “inactive”; `Nc1nc2c(ncn2CCC(CO)CO)c(=O)[nH]1`: “inactive”.
Still for that read-out and setting: in the case of `[Cl][In]([Cl])[Cl]` it was “inactive”; in that of `Cc1cc(CC(=O)O)n(C)c1C(=O)c1ccc(Cl)cc1`, “inactive”; in that of `Nc1ccc(S(=O)(=O)NC(=O)c2ccccc2)cc1`, “inactive”.
`CCCCN(CCCC)CCCOC(=O)c1ccc(N)cc1`: the Potency result in assay [15] is “inactive”.
The same measure, in the same setting: next, `C[C@H](N)[C@H](O)c1cccc(O)c1`: “inactive”; `CCCOC(=O)c1ccccc1`: “inactive”.
On the same count and under the same terms, in the case of `[O-][n+]1cccc(CO)c1` it was “inactive”; in that of `N[C@@H](CSCCCO)C(=O)O`, “inactive”.
Still for that read-out and setting: next, `COc1cc(C(=O)N2CCOCC2)cc(OC)c1OC`: “inactive”.
In the case of `CC(C)(C)C(=O)C(Oc1ccc(Cl)cc1)n1ccnc1` (stereo not drawn), in [15], the Potency entry is “inactive”.
Still for that read-out and setting: in the case of `C[C@@H]1CN(c2c(F)c(F)c3c(=O)c(C(=O)O)cn(C4CC4)c3c2F)C[C@H](C)N1` it was “inactive”; in that of `CCCCCCCCCCCCCCCCCCOCC(O)CO` (stereo not drawn), “inactive”.
Same read-out and setting: next, `CC1(C)CO[C@@H](CC(=O)O)CN1`: “inactive”; `CCN(CC)CCNC(=O)c1c(C)[nH]c(/C=C2\C(=O)Nc3ccc(F)cc32)c1C`: “inactive”.
Still for that read-out and setting: in the case of `Nc1ccc(S(=O)(=O)Nc2ccc(Cl)nn2)cc1` it was “inactive”; in that of `O=C(O)[C@@H]1CSCN1`, “inactive”.
For `COc1cc2[nH]c(=O)[nH]c(=O)c2cc1OC`, the Potency result in assay [15] was “inactive”.
In the case of `COc1ccccc1O`, in [15], the Potency result is “inactive”.
Same read-out and setting: in the case of `O=S(=O)(O)c1cc(I)c(O)c2ncccc12` it was 31.6 µM (active); in that of `CC(C)(C)NCC(O)COc1ccc(NC(=O)NC2CCCCC2)cc1` (stereo not drawn), “inactive”.
The same measure, in the same setting: in the case of `c1ccc(CN(CC2=NCCN2)c2ccccc2)cc1` it was “inactive”; in that of `O=C1O[C@H]([C@@H](O)CO)C(O)=C1O`, “inactive”; in that of `CN1CCCCC1CCN1c2ccccc2Sc2ccc(S(C)=O)cc21` (stereo not drawn), “inactive”.
For `O=C(CCCN1CCN(c2ccccn2)CC1)c1ccc(F)cc1`, the Potency entry in assay [15] was “inactive”.
Still for that read-out and setting: next, `NCC(=O)CCC(=O)O`: “inactive”; `NC(=O)N/N=C/c1ccc([N+](=O)[O-])o1`: “inactive”; `COc1cc(C)c(Cc2cnc(N)nc2N)cc1OC`: “inactive”.
As for `CN1CCC[C@@H]1Cc1c[nH]c2ccc(CCS(=O)(=O)c3ccccc3)cc12`, in assay [15], the Potency entry was “inactive”.
Still for that read-out and setting: in the case of `Cc1ccc(C(C)C)cc2c(C)ccc1-2` it was “inactive”; in that of `CCN(CC)CCSC(=O)C(c1ccccc1)c1ccccc1`, “inactive”; in that of `O=C1OC(OC(=O)c2cccnc2Nc2cccc(C(F)(F)F)c2)c2ccccc21` (stereo not drawn), “inactive”.
With `NC(=O)NNc1ccccc1`, the Potency entry in assay [15] is “inactive”.
